Experiment [1] can be described thus: Nuclear factor erythroid 2-related factor 2/antioxidant responsive element (Nrf2/ARE) small molecule agonists: qHTS cell viability counter screen in human keratinocytes (AID 1919968; active = well fitted curve in the direction sought with a large enough effect in the repeat runs; an effect the other way counts as inactive or inconclusive; note: nearly all actives have a fitted effect of over 55% in size). The gist of the method: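 Cytotoxicity was multiplexed with the Nrf2/ARE luciferase assay in the same wells. Stably transfected HaCaT keratinocytes were treated with test compounds for 23 h at 37 C. Cell viability was then measured by CellTiter-Fluor fluorescence.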
For orientation: qHTS replaces the single test concentration by a dilution series.

Experiment [2] has as its target KiSS-1 receptor (Homo sapiens) (UniProt Q969F8). Nature of the experiment: Human kisspeptin (KISS1R) small molecule agonists, calcium flux assay in KISS1R-HEK293 cells (AID 1920064; active = well fitted curve in the direction sought with a large enough effect in the repeat runs; an effect the other way counts as inactive or inconclusive). The essentials: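 Agonist activity is monitored as intracellular calcium rise in engineered HEK293 cells carrying human KISS1R. Cells are dye-loaded for 1 h at 37 C before compound addition, and fluorescence is recorded for 3 min.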
For orientation: Calcium assays in cells follow changes in intracellular calcium, usually with a dye or a luminescent sensor.

Experiment [3] is described as follows: G protein-coupled receptor (GPCR) small molecule agonists, calcium flux assay: HEK293 wild type cell line counter screen (AID 1920065). The gist of the method:
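Seed cells, incubate 18 h (37 C, 5% CO2); add calcium dye, 1 h at 37 C; pin-transfer compounds, ATP control or DMSO; read fluorescence 480/540 nm each second for 3 min.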

Experiment [4] is described as follows: p53 small molecule agonists, cell-based qHTS assay with human liver microsomes (AID 1963577). The gist of the method:
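Fluorescence of the beta-lactamase reporter in p53RE-bla cells, detected with LiveBLAzer substrate (2 h, room temperature, dark), served as the read-out after 16 h compound exposure at 37 C with human liver microsomes and NADPH, each 0.5 mg/mL final.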

The nature of experiment [5]: p53 small molecule agonists, cell-based qHTS assay with rat liver microsomes (AID 1963578). The essentials: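 Cells carrying a p53 response element–beta-lactamase reporter were plated and rested 5 h, then dosed with compound in DMSO plus rat liver microsomes and NADPH, each at 0.5 mg/mL final. After 16 h at 37 C, LiveBLAzer substrate was added for 2 h.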
The nature of experiment [6]: p53 small molecule agonists, cell-based qHTS assay with human liver microsomes: qHTS cell viability counter screen (AID 1963579). Note: nearly all actives have a fitted effect of over 45% in size. The essentials:
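Cytotoxicity counter screen: p53RE-bla, 4,000 cells/well; 5 h settle, 37 C/5% CO2; cpd + HLM 0.5 mg/mL + NADPH 0.5 mg/mL (final); 16 h, 37 C; CellTiter-Glo, 30 min RT, luminescence.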

A short description of experiment [7]: p53 small molecule agonists, cell-based qHTS assay: qHTS cell viability counter screen (AID 1963581). Note: nearly all actives have a fitted effect of over 45% in size. The essentials: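 Viability was counter-screened in parallel with the p53 agonist reporter by measuring intracellular ATP luminescence in the same HCT-116 p53RE-bla wells after 16 h compound treatment at 37 C.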
Experiment [8] in a line: p53 small molecule agonists, cell-based qHTS assay (AID 1963582; active = well fitted activation curve with a large enough effect in the signal ratio in the repeat runs, not every such curve was filed as active; the % refers to the signal ratio). The essentials:
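Cells carrying a p53-responsive bla reporter are treated with test compounds for 16 h at 37 C; beta-lactamase activity is then detected with LiveBLAzer B/G FRET substrate after 2 h at room temperature.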

Experiment [9] deals with 5-hydroxytryptamine receptor 2A (Homo sapiens) (UniProt P28223). Nature of the experiment: 5-hydroxytryptamine receptor 2A (HTR2A) small molecule antagonists, cell-based qHTS assay (AID 1963586). Note: nearly all actives have a fitted effect of over 45% in size. Note: potency is the fitted concentration of half-maximal effect. The gist of the method:
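CHO cells stably expressing human HTR2A were plated for 18 h at 37 C, then loaded with calcium dye for 1 h. Compounds were preincubated 5 min at room temperature before DOI (4 nM solution) was added. Kinetic fluorescence was read for 3 min.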

Experiment [10] shares this target. Nature of the experiment: 5-hydroxytryptamine receptor 2A (HTR2A) small molecule agonists, cell-based qHTS assay (AID 1963587). Note: nearly all actives have a fitted effect of over 30% in size. Note: potency is the fitted concentration of half-maximal effect. The essentials: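 CHO cells stably expressing human HTR2A, plated 18 h, loaded with calcium dye 1 h at 37 C. Agonist mode: compounds added and intracellular calcium fluorescence recorded kinetically for 2 min at 1 sec intervals.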
The target in experiment [11] is Muscarinic acetylcholine receptor M1 (Homo sapiens) (UniProt P11229). Nature of the experiment: Cholinergic receptor muscarinic 1 (CHRM1) small molecule antagonists, cell-based qHTS assay (AID 1963588). Note: nearly all actives have a fitted effect of over 40% in size. The gist of the method: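 Compounds were tested at 15 concentrations in three independent runs. Dye-loaded CHRM1-CHO cells were exposed 5 min at room temperature before stimulation by acetylcholine added at 50nM. Intracellular calcium was read kinetically on FDSS for 3 min.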
Chain of Muscarinic acetylcholine receptor M1 (Homo sapiens) (P11229 whole entry, looked up): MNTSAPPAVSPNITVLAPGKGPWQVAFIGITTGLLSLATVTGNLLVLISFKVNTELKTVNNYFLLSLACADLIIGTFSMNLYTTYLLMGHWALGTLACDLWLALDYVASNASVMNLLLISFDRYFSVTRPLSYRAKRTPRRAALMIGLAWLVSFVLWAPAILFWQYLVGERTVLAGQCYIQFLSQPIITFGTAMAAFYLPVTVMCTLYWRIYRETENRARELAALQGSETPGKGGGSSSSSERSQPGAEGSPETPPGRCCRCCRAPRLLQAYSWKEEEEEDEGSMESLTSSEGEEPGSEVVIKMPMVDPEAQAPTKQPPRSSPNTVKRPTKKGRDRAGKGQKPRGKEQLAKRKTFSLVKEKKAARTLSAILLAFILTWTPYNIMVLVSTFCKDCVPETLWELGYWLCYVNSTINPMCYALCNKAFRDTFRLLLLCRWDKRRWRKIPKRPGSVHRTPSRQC

For experiment [12] the target is unchanged. Description: Cholinergic receptor muscarinic 1 (CHRM1) small molecule agonists, cell-based qHTS assay (AID 1963589). Note: nearly all actives have a fitted effect of over 35% in size. The essentials:
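Cells were plated and incubated 18 h at 37 C/5% CO2, loaded with calcium dye for 1 h at 37 C, then treated with compounds in DMSO. Fluorescence was recorded kinetically at 1 sec intervals.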

A short description of experiment [13]: cAMP Responsive Elements (CRE) small molecule agonists, cell-based qHTS assay (AID 1963590). The essentials:
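Cells carrying a CRE-driven beta-lactamase reporter (HEK 293T) are seeded, incubated overnight (18 h), and treated with test compounds for 3 h at 37 C; reporter activity is then detected with a FRET substrate after 2 h at room temperature.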

Experiment [14] is described as follows: cAMP Responsive Elements (CRE) small molecule antagonists, cell-based qHTS assay (AID 1963591; active = well fitted inhibition curve with a large enough effect in the signal ratio in the repeat runs, not every such curve was filed as active; the % refers to the signal ratio). The gist of the method:
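Cells (CRE-bla HEK 293T, DMEM with 10% dialyzed FBS and 25 mM HEPES) are seeded and incubated 18 h. Compounds are added with NKH477 agonist at 0.25 uM final for 3 h, then FRET substrate for 2 h.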

The target of experiment [15] is Beta-2 adrenergic receptor (Homo sapiens) (UniProt P07550). Description: Adrenergic beta2 receptor (ADRB2) small molecule agonists, cell-based qHTS assay (AID 1963593).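 Note: CHO cells stably overexpressing human ADRB2.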 The gist of the method:
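CHO cells stably over-expressing ADRB2 were plated overnight at 37C, then dosed with compounds plus a stimulation mix containing 100uM IBMX and 25uM Ro-20-1724 for 0.5hr at room temperature. cAMP was measured by HTRF competition, 1hr.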

Experiment [16] addresses D(2) dopamine receptor (Homo sapiens) (UniProt P14416). Description: Dopamine D2 receptor (DRD2) small molecule agonists, cell-based qHTS assay (AID 1963594). Note: nearly all actives have a fitted effect of over 35% in size. The gist of the method:
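HEK293 cells stably expressing human DRD2, pre-treated with PDE inhibitor Ro20-1724 (0.1 mM final) and compound 10 min at room temperature, then stimulated with NKH477 (200nM […]) for 30 min. cAMP read by HTRF (665/620 nm).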

For experiment [17] the target is unchanged. Description: Dopamine D2 receptor (DRD2) small molecule antagonists, cell-based qHTS assay (AID 1963595; active = well fitted inhibition curve with a large enough effect in the signal ratio in the repeat runs, with a control signal flat; the % refers to the signal ratio). The essentials:
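DRD2-HEK293; 0.1 mM Ro20-1724; cpd 10 min RT; NKH477 200 nM + quinpirole 12 nM, 30 min RT; HTRF cAMP (cAMP-d2/anti-cAMP cryptate), 665/620 nm ratio after 1 h.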

The nature of experiment [18]: p53 small molecule agonists, cell-based qHTS assay with rat liver microsomes: qHTS cell viability counter screen (AID 1963580). Note: nearly all actives have a fitted effect of over 45% in size. The gist of the method: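 Cytotoxicity counter screen: intracellular ATP measured by CellTiter-Glo luminescence in the same wells as the beta-lactamase reporter read, on HCT-116 p53RE-bla cells exposed 16 h at 37 C to compounds with rat liver microsomes and NADPH, each 0.5 mg/mL final.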

The target in experiment [19] is Beta-2 adrenergic receptor (Homo sapiens) (UniProt P07550). Nature of the experiment: Adrenergic beta2 receptor (ADRB2) small molecule antagonists, cell-based qHTS assay (AID 1963592). For activity change, negative = inhibition: series mostly up to about 92 µM. Note: nearly all actives have a fitted effect of over 50% in size. Note: potency is the fitted concentration of half-maximal effect. The gist of the method:
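Assay format: CHO-ADRB2 cells, 18-20hr seeding at 37C/5% CO2, then compound plus 1nM isoproterenol agonist mix for 0.5hr RT. Homogeneous time-resolved fluorescence cAMP detection after 1hr, expressed as 665/615 nm ratio.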

Structures are written as SMILES. Values without a mark were called inactive. Results filed as inconclusive are left out. The source made the active and inactive calls. Unless noted, calls come from the whole dose curve.
% is set by controls: 0 for no effect and ±100 for the full control effect.

Chain of D(2) dopamine receptor (Homo sapiens) (P14416 whole entry, looked up): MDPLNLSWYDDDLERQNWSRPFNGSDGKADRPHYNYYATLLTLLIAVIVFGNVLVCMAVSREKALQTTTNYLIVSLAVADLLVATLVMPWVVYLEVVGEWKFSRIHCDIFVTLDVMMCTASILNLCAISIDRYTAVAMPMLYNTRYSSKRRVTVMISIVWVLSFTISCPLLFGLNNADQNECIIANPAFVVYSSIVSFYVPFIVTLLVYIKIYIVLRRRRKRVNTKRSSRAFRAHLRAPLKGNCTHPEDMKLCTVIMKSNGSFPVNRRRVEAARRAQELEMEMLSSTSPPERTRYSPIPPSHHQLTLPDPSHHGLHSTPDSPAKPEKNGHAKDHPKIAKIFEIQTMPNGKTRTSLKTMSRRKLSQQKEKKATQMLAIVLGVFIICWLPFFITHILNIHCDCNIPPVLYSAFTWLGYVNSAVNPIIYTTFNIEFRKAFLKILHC
Chain of 5-hydroxytryptamine receptor 2A (Homo sapiens) (P28223 whole entry, looked up): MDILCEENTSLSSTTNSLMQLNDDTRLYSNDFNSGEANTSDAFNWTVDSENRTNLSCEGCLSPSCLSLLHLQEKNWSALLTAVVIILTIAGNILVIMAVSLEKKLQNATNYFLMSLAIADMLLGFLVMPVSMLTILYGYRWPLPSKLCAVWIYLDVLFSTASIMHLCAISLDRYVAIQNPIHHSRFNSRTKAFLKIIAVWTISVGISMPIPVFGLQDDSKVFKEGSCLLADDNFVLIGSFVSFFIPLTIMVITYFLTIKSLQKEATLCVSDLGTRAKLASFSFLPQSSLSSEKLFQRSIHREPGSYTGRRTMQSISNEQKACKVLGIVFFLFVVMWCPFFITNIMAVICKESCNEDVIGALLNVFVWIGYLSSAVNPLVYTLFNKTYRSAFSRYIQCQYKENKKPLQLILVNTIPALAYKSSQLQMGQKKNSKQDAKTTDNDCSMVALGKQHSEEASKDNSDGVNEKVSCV
Chain of Beta-2 adrenergic receptor (Homo sapiens) (P07550 whole entry, looked up): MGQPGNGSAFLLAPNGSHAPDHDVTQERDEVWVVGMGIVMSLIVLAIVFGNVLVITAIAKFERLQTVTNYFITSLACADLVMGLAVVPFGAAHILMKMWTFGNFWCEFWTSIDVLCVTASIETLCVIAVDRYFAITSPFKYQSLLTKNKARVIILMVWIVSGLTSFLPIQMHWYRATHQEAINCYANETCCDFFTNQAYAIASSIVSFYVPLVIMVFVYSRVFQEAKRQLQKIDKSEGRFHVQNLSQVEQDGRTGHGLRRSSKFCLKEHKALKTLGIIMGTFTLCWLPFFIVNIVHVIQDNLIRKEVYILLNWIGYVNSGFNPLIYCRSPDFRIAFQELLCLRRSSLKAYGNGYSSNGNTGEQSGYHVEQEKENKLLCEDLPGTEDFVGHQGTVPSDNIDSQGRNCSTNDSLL
Chain of KiSS-1 receptor (Homo sapiens) (Q969F8 whole entry, looked up): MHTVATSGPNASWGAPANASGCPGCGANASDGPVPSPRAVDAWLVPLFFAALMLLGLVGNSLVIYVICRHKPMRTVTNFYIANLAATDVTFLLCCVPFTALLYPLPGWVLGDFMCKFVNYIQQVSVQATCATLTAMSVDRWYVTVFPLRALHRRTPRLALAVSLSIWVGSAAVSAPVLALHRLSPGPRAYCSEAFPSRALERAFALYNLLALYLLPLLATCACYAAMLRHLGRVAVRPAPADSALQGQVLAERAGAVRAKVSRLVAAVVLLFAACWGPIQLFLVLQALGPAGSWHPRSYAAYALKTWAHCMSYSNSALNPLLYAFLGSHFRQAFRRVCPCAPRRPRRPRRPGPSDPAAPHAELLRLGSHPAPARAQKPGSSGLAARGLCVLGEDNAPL

With `CCN1CCOCC1`, the Potency entry in experiment [1], in [2], in experiment [3], in experiment [4], in experiment [5] and in experiment [6] was “inactive” in each case. Moreover, the Potency result in experiment [7], in [8], in experiment [9], in [10], in experiment [11] and in experiment [12] was “inactive” in each case. For the same compound, the Potency result in experiment [13], in experiment [14], in experiment [15], in experiment [16] and in experiment [17] was “inactive” each time.
With `CCCCCOC(=O)c1ccc(O)cc1`, the Potency entry in experiment [1], in experiment [2], in [3], in experiment [18], in [7] and in experiment [12] was “inactive” throughout. Besides, the Potency entry in experiment [19], in [15], in experiment [16] and in experiment [17] was “inactive” each time. For the same compound, the Potency was 9.54 µM (active) in experiment [9] and 35.1 µM (active) in [10].
On to `NS(=O)(=O)c1ccc(C(=O)O)cc1`, for which the Potency entry in experiment [1], in [2], in [5], in experiment [6], in experiment [18] and in [9] was “inactive” in each case. The Potency result in experiment [10], in [11], in [12], in experiment [13], in [14] and in experiment [19] was “inactive” throughout. Moreover, the Potency result in experiment [15], in experiment [16] and in experiment [17] was “inactive” throughout.
Consider `CC1=CC(=C(c2ccc(N)cc2)c2ccc(N)cc2)C=CC1=N`, for which the activity change, negative = cytotoxicity in experiment [1] is -10.2% [at 8.39 µM]; in experiment [6] it was -13.2% [at 5.99 µM]; in experiment [7], -0.979% [at 5.99 µM]. Besides, the activation in experiment [2] is 0.102% [at 6.97 µM]; in [3] it was -0.23% [at 5.23 µM]; in experiment [5] it was -2.26% [at 5.99 µM]; in experiment [8], -2.87% [at 5.99 µM]; in experiment [10], 2.32% [at 7.02 µM]; in experiment [12] it was -0.812% [at 6.97 µM]. The activation is -0.0749% [at 8.39 µM] in experiment [13], -33.8% [at 8.39 µM] in [15] and -0.554% [at 8.39 µM] in experiment [16]. Also, the activity, negative = inhibition in [9] was 14.5% [at 5.62 µM]; in [11], -8.08% [at 5.58 µM]. Further, the activity change, negative = inhibition in experiment [14] is -12.2% [at 8.39 µM]; in experiment [19] it was -4.98% [at 8.39 µM]; in [17], 0.406% [at 8.38 µM].
On to `CN1C(=O)c2ccccc2C1=O`, for which the Potency entry in [1], in experiment [2], in experiment [3], in experiment [4], in experiment [6] and in experiment [7] was “inactive” in each case. Also, the Potency entry in experiment [8], in experiment [9], in experiment [10], in [12], in experiment [13] and in experiment [14] was “inactive” each time. Moreover, the Potency entry in experiment [17] is “inactive”. Besides, in experiment [19], the Potency is 54.5 µM (active).
Take `CCCCCCCCCCOC(=O)c1ccccc1C(=O)OCCCCCCCC`: the Potency entry in [1], in experiment [2], in experiment [3], in experiment [4], in experiment [5] and in experiment [6] was “inactive” each time. In addition, the Potency result in [8], in experiment [9], in experiment [11], in [12], in [13] and in experiment [14] was “inactive” throughout. In addition, the Potency result in experiment [16] is “inactive”.

The values are drawn from PubChem BioAssay (Tox21).
